# In PubChem BioAssay:
# For some of these results: Potency and affinity values are given separately. Active and inactive are the calls of the source.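 The calls were made as follows, unless noted: active = primary screen activator hit with a dose response curve and TRPC4 channel activation at any tested dose; inactive = no activation, no dose response, or not a primary hit.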
# Experiments:
# [1] = system: TRPC4 beta (transient receptor potential cation channel C4), mouse; assay: activators of mouse TRPC4 channel, confirmation, cell-based, Fluo4 calcium, HEK293 TRPC4beta/mu-opioid, duplicates, 10 µM (AID 2426;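 active = fluorescence ratio normalized to control raised more than 50% in primary screen plus both repeat runs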); details: Fluo4 calcium fluorescence, at 10 µM; hits give high values
# [2] = system: transient receptor potential cation channel C4 beta (TRPC4), mouse; assay: activators of mouse TRPC4 channel, confirmation, cell-based, second round, Fluo4, HEK293 TRPC4beta/mu-opioid, 1 µM (AID 2461;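 active = primary screen active and over 50% activation in each of two duplicate runs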); details: Fluo4 calcium fluorescence, at 1 µM; hits give high values
# [3] = system: TRPC4 (transient receptor potential cation channel C4 beta), mouse; assay: positive allosteric modulators of mouse TRPC4, confirmation, cell-based, second round, Fluo-4, HEK293 TRPC4beta/mu-opioid, 1 µM (AID 2554;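 active = primary screen hit whose fluorescence ratio, in both repeats, exceeds the weak agonist control mean by 3 SD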); details: DAMGO EC20, Fluo-4 calcium flux, at 1 µM; hits give high values
# [4] = system: TRPC4 beta (transient receptor potential cation channel C4), mouse; assay: positive allosteric modulators of mouse TRPC4, confirmation, cell-based, Fluo-4, HEK293 TRPC4beta/mu-opioid (AID 2555;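 active = primary screen hit whose calcium fluorescence ratio, in both repeats, exceeds the weak agonist control mean by 3 SD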); details: DAMGO EC20, Fluo-4 calcium flux, at 10 µM; hits give high values
# [5] = target: Short transient receptor potential channel 4 (Mus musculus) (UniProt Q9QUQ5); assay: inhibitors of mouse TRPC4 channel, confirmation, cell-based, Fluo4, HEK293 TRPC4beta/mu-opioid (AID 2636;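 active = calcium signal cut by more than 3 SD below the full-agonist control yet still positive, in both repeats and the earlier primary screen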); details: DAMGO, Fluo4 calcium flux, at 10 µM; hits give high values
# [6] = target: Short transient receptor potential channel 4 (Mus musculus) (UniProt Q9QUQ5); assay: inhibitors of mouse TRPC4 channel, confirmation, cell-based, second round, Fluo4, HEK293 TRPC4beta/mu-opioid, 1 µM (AID 2637;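 active = calcium signal ratio cut to more than 3 SD under the fully stimulated control mean yet still positive, in both repeats and the primary screen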;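 as to inhibition: percent of integrated ratio relative to wells lacking test compound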); details: Fluo4 calcium flux, DAMGO, at 1 µM; hits give high values
# [7] = target: Short transient receptor potential channel 4 (Mus musculus) (UniProt Q9QUQ5); assay: mouse TRPC4 channel activators, dose response, cell-based, HEK293 TRPC4/mu-opioid, Fluo-4 calcium (AID 434937)
# [8] = target: Short transient receptor potential channel 4 (Mus musculus) (UniProt Q9QUQ5); assay: TRPC4 positive allosteric modulators, dose response, cell-based, HEK293 TRPC4/mu-opioid, Fluo-4 calcium, EC20 DAMGO (AID 434941;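 active = earlier screen potentiator hit that boosts the TRPC4 ion channel at some dose, with a dose response; inactive = no potentiation, no dose response, or not a prior hit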;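 also: calcium entry triggered by an EC20 dose of DAMGO at the co-expressed mu-opioid receptor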)
# [9] = target: Short transient receptor potential channel 6 (Mus musculus) (UniProt Q61143); assay: inhibition of mouse TRPC6 channel, confirmation, selectivity assay for TRPC4 inhibitor project, cell-based, HEK293, membrane potential dye, duplicate (AID 434948;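 active = active in primary screen and both duplicates, each dropping signal beyond three positive-control SD with fluorescence still positive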); details: HEK293 TRPC6, membrane potential dye fluorescence, at 10 µM, stimulated with maximal-effect acetylcholine; hits give high values
# [10] = target: Short transient receptor potential channel 6 (Mus musculus) (UniProt Q61143); assay: activation of mouse TRPC6 channel, confirmation, selectivity assay for TRPC4 activator project, cell-based, HEK293, membrane potential dye, duplicate (AID 434950;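 active = membrane potential signal rise above negative control mean plus 3 SD in both duplicates, also active in the earlier TRPC4 screen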); details: HEK293 TRPC6, membrane potential fluorescence, at 10 µM; hits give high values
# [11] = target: Short transient receptor potential channel 6 (Mus musculus) (UniProt Q61143); assay: TRPC6 potentiation by TRPC4 potentiator hits, confirmation, selectivity assay for TRPC4 potentiator project, HEK293 cells, membrane potential dye, duplicate (AID 434952;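 active = compound raising the membrane signal above positive-control mean plus 3 SD in both repeats, and a primary screen hit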); details: HEK293 TRPC6, membrane potential dye fluorescence, at 10 µM, maximal acetylcholine added after compound; hits give high values
# [12] = target: Short transient receptor potential channel 4 (Mus musculus) (UniProt Q9QUQ5); assay: calcium flux activators in TRPC4/5HT1a cells, counter-screen for TRPC4 activator project, cell-based, second counter screen, HEK293 TRPC4/5HT1a, Fluo-4 (AID 434977;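 active = calcium signal rise above buffer-control mean plus 5 SD in both duplicates, and also a hit in the primary screen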); details: Fluo-4 calcium flux, at 10 µM; hits give high values
# [13] = calcium flux inhibitors in TRPC4/5HT1a cells, confirmation, counter-screen for TRPC4 inhibitor project, cell-based, second counter screen, HEK293 TRPC4/5HT1a, Fluo-4 (AID 434978;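 active = primary screen active whose calcium signal fell more than 3 SD beyond the full-serotonin control mean in both duplicate plates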;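 as to outcome: serotonin given first at submaximal then at maximal dose after compound preincubation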); details: Fluo-4 calcium flux, at 10 µM, serotonin added to trigger calcium flux; hits give high values
# [14] = system: TRPC4 (mouse), co-expressed with 5HT1a in HEK293; assay: calcium flux potentiators in TRPC4/5HT1a cells, confirmation, counter-screen for TRPC4 potentiator project, cell-based, second counter screen, HEK293 TRPC4/5HT1a, Fluo-4 (AID 434979;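 active = signal rise over 3 SD above mean of control wells given weak agonist, in both repeats and first screen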); details: Fluo-4 calcium flux, at 10 µM, serotonin added at its EC20 dose; hits give high values
# [15] = calcium flux activation in mu-opioid HEK293 cells, confirmation, counter-screen for TRPC4 activator project, cell-based, HEK293 mu-opioid receptor line (AID 449723;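 active = hit in primary screen, with calcium signal over 5 SD above buffer well mean in both duplicates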;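 also: counter screen cells carry the mu-opioid receptor alone and lack TRPC4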); details: Fluo-4 calcium fluorescence, at 10 µM; hits give high values
# [16] = calcium flux enhancement in mu-opioid HEK293 cells, confirmation, counter-screen for TRPC4 allosteric potentiator project, cell-based, HEK293 mu-opioid receptor line (AID 449724;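 active = calcium signal rise more than 3 SD above the low-dose agonist control mean, in both duplicate plates and the primary screen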); details: Fluo-4 calcium flux, at 10 µM, compound added before EC20 DAMGO stimulus; hits give high values
# Short transient receptor potential channel 4 (Mus musculus), sequence (Q9QUQ5 whole entry, looked up): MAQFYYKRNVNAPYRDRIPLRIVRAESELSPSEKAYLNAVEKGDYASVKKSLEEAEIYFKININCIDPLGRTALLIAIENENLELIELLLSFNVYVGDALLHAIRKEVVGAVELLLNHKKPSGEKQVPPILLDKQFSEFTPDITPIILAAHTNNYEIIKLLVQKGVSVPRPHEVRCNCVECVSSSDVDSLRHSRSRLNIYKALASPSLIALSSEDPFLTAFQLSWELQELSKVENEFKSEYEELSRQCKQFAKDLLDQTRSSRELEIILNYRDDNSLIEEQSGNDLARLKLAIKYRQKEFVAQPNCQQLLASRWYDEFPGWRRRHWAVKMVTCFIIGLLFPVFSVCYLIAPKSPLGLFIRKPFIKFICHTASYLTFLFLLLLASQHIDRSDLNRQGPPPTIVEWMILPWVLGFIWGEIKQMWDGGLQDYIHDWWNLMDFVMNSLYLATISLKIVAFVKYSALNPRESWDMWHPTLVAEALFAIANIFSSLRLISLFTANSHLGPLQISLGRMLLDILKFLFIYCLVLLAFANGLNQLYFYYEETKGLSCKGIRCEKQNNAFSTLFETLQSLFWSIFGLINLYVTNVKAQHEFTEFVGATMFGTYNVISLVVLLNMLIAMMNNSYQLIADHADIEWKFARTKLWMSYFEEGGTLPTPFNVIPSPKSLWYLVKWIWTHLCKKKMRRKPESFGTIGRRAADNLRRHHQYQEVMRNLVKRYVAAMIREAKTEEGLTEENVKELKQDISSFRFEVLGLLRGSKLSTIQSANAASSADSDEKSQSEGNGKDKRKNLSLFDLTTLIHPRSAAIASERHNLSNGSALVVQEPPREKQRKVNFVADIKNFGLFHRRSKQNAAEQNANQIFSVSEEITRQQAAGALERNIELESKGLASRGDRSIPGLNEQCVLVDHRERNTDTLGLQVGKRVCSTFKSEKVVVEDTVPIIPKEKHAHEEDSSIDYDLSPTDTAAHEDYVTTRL
# Short transient receptor potential channel 6 (Mus musculus), sequence (Q61143 whole entry, looked up): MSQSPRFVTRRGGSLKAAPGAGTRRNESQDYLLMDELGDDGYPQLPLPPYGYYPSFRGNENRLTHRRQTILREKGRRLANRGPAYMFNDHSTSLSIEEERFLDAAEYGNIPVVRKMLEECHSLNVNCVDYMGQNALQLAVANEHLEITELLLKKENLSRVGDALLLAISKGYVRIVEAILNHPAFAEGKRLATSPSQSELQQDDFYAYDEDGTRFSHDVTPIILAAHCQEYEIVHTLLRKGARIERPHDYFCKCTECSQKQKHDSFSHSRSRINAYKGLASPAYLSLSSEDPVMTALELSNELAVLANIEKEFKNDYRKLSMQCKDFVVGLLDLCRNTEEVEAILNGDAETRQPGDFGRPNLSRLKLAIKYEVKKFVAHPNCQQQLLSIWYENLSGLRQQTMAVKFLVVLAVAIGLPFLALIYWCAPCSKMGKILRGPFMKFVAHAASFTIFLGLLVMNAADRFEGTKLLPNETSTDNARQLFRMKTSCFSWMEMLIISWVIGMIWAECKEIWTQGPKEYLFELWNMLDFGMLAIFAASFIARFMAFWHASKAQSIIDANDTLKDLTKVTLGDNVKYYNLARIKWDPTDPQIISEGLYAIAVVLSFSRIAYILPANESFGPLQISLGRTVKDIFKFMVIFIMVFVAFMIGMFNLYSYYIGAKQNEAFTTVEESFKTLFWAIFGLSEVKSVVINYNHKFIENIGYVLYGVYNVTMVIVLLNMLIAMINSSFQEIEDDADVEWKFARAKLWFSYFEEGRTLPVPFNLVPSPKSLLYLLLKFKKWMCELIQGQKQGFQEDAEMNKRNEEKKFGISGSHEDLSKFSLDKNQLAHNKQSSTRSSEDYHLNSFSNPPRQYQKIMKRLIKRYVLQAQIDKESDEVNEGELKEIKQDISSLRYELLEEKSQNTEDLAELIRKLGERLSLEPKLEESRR
Structure (SMILES),outcome [1],outcome [2],outcome [3],outcome [4],inhibition [5],outcome [6],outcome [7],outcome [8],outcome [9],outcome [10],outcome [11],outcome [12],inhibition [13],outcome [14],outcome [15],outcome [16],inhibition [6],outcome [13],outcome [5],inhibition [9]
Cc1cccc(N(Cc2ccccc2)C(=O)CSC(C)C(=O)Nc2cc(C)on2)c1 (stereo unspecified),inactive,inactive,inactive,inactive,91% (active),inactive,inactive,inactive,inactive,inactive,inactive,inactive,31.4% (active),inactive,inactive,inactive,,,,
O=C(c1ccc2c(c1)OCO2)C1CCCN(Cc2ccccc2OC(F)F)C1 (stereo unspecified),inactive,inactive,inactive,inactive,89% (active),inactive,inactive,inactive,inactive,inactive,inactive,inactive,41.6% (active),inactive,inactive,inactive,,,,
Cc1nc(Cl)c(Cl)n1CCOc1ccccc1,inactive,inactive,inactive,inactive,94% (active),,inactive,inactive,inactive,inactive,inactive,inactive,18.9% (active),inactive,inactive,inactive,46% (active),,,
COCCn1c(SCc2cc(C(C)=O)ccc2OC)nc2cc(Cl)ccc2c1=O,inactive,inactive,inactive,inactive,78% (active),inactive,inactive,inactive,inactive,inactive,inactive,inactive,,inactive,inactive,inactive,,inactive,,
Fc1ccc(-n2cc(CNCCc3ccncc3)c(-c3ccccc3Cl)n2)cc1,inactive,inactive,inactive,inactive,,inactive,inactive,inactive,inactive,inactive,inactive,inactive,,inactive,inactive,inactive,,inactive,inactive,
CCC1C=C(c2ccccc2)C=CN=C1N(CC)CC (stereo unspecified),inactive,inactive,inactive,inactive,93% (active),inactive,inactive,inactive,inactive,inactive,inactive,inactive,26.5% (active),inactive,inactive,inactive,,,,
CN1CCN(c2ccc(NC(=O)c3ccc(-c4ccc(Cl)cc4)o3)cc2)CC1,inactive,inactive,inactive,inactive,85% (active),,inactive,inactive,inactive,inactive,inactive,inactive,,inactive,inactive,inactive,58% (active),inactive,,
CCC1(C(=O)c2ccccc2)C(c2ccc([N+](=O)[O-])cc2)C1(C(=O)OC)C(=O)OC (stereo unspecified),inactive,inactive,inactive,inactive,71% (active),inactive,inactive,inactive,inactive,inactive,inactive,inactive,,inactive,inactive,inactive,,inactive,,
COc1ncnc2sc3c(c12)CCCC3,inactive,inactive,inactive,inactive,93% (active),inactive,inactive,inactive,inactive,inactive,inactive,inactive,,inactive,inactive,inactive,,inactive,,
CCOC(=O)C1=NN(c2ccccc2C)C2=NC(C)=C(C(=O)OC)C(c3cccc(OC)c3)N12 (stereo unspecified),inactive,inactive,inactive,inactive,75% (active),inactive,inactive,inactive,inactive,inactive,inactive,inactive,20.5% (active),inactive,inactive,inactive,,,,
CC(C)C1=Nc2cccc3cccc(c23)N1,inactive,inactive,inactive,inactive,95% (active),,inactive,inactive,inactive,inactive,inactive,inactive,17.1% (active),inactive,inactive,inactive,49% (active),,,
CCC(C)[C@H](Nc1nc(-c2ccccc2)nc2c1oc1ccccc12)C(=O)O (stereo partly specified),inactive,inactive,inactive,inactive,89% (active),inactive,inactive,inactive,inactive,inactive,inactive,inactive,,inactive,inactive,inactive,,inactive,,
O=C(O)c1ccc(CSc2nc(-c3ccc(Cl)cc3)cc(C(F)(F)F)n2)cc1,inactive,inactive,inactive,inactive,77% (active),inactive,inactive,inactive,inactive,inactive,inactive,inactive,19.2% (active),inactive,inactive,inactive,,,,
COc1cc(CNC2CCCC2)cc(Cl)c1OCc1ccc(F)cc1,inactive,inactive,inactive,inactive,82% (active),inactive,inactive,inactive,inactive,inactive,inactive,inactive,37.5% (active),inactive,inactive,inactive,,,,
FC(F)Oc1ccccc1NC(=S)Nc1cccc(Cl)c1Cl,inactive,inactive,inactive,inactive,77% (active),,inactive,inactive,inactive,inactive,inactive,inactive,,inactive,inactive,inactive,45% (active),inactive,,
CCCCCN1C2=NCCN2c2ccccc21,inactive,inactive,inactive,inactive,94% (active),,inactive,inactive,inactive,inactive,inactive,inactive,25.1% (active),inactive,inactive,inactive,70% (active),,,

Structure (SMILES),outcome [1],outcome [2],outcome [3],outcome [4],inhibition [5],outcome [6],outcome [7],outcome [8],outcome [9],outcome [10],outcome [11],outcome [12],inhibition [13],outcome [14],outcome [15],outcome [16],inhibition [6],outcome [13],outcome [5],inhibition [9]
COC(=O)CSc1nn(-c2ccc(F)cc2)c(=S)s1,inactive,inactive,inactive,inactive,90% (active),,inactive,inactive,inactive,inactive,inactive,inactive,39.2% (active),inactive,inactive,inactive,39% (active),,,
CCCN(c1nc(C)cc(OC)n1)S(=O)(=O)c1ccccc1,inactive,inactive,inactive,inactive,59% (active),inactive,inactive,inactive,inactive,inactive,inactive,inactive,25.2% (active),inactive,inactive,inactive,,,,
CC#CC[N+](C)(C)CCCCCCCCCCCC,inactive,inactive,inactive,inactive,97% (active),,inactive,inactive,,inactive,inactive,inactive,9.36% (active),inactive,inactive,inactive,55% (active),,,36% (active)
O=C(Nc1ccccc1Oc1cccnc1)C1CCCN(Cc2ccc(F)cc2)C1 (stereo unspecified),inactive,inactive,inactive,inactive,87% (active),,inactive,inactive,inactive,inactive,inactive,inactive,30.2% (active),inactive,inactive,inactive,43% (active),,,
CCc1cc(C(c2cccc(OC)c2)N2CCOCC2)c(NC(=O)c2ccccc2)s1 (stereo unspecified),inactive,inactive,inactive,inactive,62% (active),inactive,inactive,inactive,inactive,inactive,inactive,inactive,28% (active),inactive,inactive,inactive,,,,
COc1ccc(NC(=O)c2cccc(N3C(=O)C4CC=C(C)CC4C3=O)c2)c(OC)c1 (stereo unspecified),inactive,inactive,inactive,inactive,75% (active),inactive,inactive,inactive,inactive,inactive,inactive,inactive,,inactive,inactive,inactive,,inactive,,
COCCn1c(SCC(=O)c2ccccc2)nc2ccccc2c1=O,inactive,inactive,inactive,inactive,91% (active),,inactive,inactive,inactive,inactive,inactive,inactive,20.4% (active),inactive,inactive,inactive,48% (active),,,
O=C(c1ccc2c(c1)OCO2)C1CCCN(Cc2cc(F)ccc2-n2cccn2)C1 (stereo unspecified),inactive,inactive,inactive,inactive,87% (active),inactive,inactive,inactive,inactive,inactive,inactive,inactive,32.9% (active),inactive,inactive,inactive,,,,
CC(=O)N(c1ccc(Cl)cc1)c1c[nH]c2ccccc12,inactive,inactive,inactive,inactive,94% (active),inactive,inactive,inactive,inactive,inactive,inactive,inactive,22.3% (active),inactive,inactive,inactive,,,,
CN(C)CCCN(Cc1cc2cc3c(cc2[nH]c1=O)OCO3)C(=S)NCc1ccco1,inactive,inactive,inactive,inactive,93% (active),,inactive,inactive,inactive,inactive,inactive,inactive,26.8% (active),inactive,inactive,inactive,69% (active),,,
Cc1nn(-c2cccc(Cl)c2)c2nc(C(F)(F)F)[nH]c(=O)c12,inactive,inactive,inactive,inactive,95% (active),,inactive,inactive,inactive,inactive,inactive,inactive,34.8% (active),inactive,inactive,inactive,56% (active),,,
CCOc1ccc(Br)cc1/C=N/O,inactive,inactive,inactive,inactive,90% (active),inactive,inactive,inactive,,inactive,inactive,inactive,29.2% (active),inactive,inactive,inactive,,,,27.5% (active)
Nc1c2c(nc3ccccc13)CCC2,inactive,inactive,inactive,inactive,97% (active),,inactive,inactive,,inactive,inactive,inactive,29.6% (active),inactive,inactive,inactive,44% (active),,,16.5% (active)
O=S(=O)(c1ccccc1)N1CCN(C/C=C/c2ccccc2)CC1,inactive,inactive,inactive,inactive,93% (active),inactive,inactive,inactive,inactive,inactive,inactive,inactive,,inactive,inactive,inactive,,inactive,,
Cc1ccc(N(C(=O)c2snc(C(N)=O)c2N)C(C(=O)NCC2CCCO2)c2ccc(C)o2)c(C)c1 (stereo unspecified),inactive,inactive,inactive,inactive,75% (active),inactive,inactive,inactive,inactive,inactive,inactive,inactive,34% (active),inactive,inactive,inactive,,,,
